For 14 compounds, outcome and inhibition results are on record in PubChem BioAssay.

For some assays here: Measured potencies and affinities stand elsewhere. Calls of active or inactive are those of the source.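 Rule for the calls, unless noted: active = primary screen hit whose calcium fluorescence ratio, in both repeats, exceeds the weak agonist control mean by 3 SD; inactive = the rest.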

By inhibition is commonly meant the change of the read-out against control, counted positive when it falls.

Test [1] deals with TRPC4 beta (transient receptor potential cation channel C4), mouse. Briefly: activators of mouse TRPC4 channel, confirmation, cell-based, Fluo4 calcium, HEK293 TRPC4beta/mu-opioid, duplicates, 10 µM (AID 2426;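 active = fluorescence ratio normalized to control raised more than 50% in primary screen plus both repeat runs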). The note with it: Fluo4 calcium fluorescence, at 10 µM; hits give high values.
For test [2], the system named is transient receptor potential cation channel C4 beta (TRPC4), mouse. The test is described as follows: activators of mouse TRPC4 channel, confirmation, cell-based, second round, Fluo4, HEK293 TRPC4beta/mu-opioid, 1 µM (AID 2461;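 active = primary screen active and over 50% activation in each of two duplicate runs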). The note with it: Fluo4 calcium fluorescence, at 1 µM; hits give high values.
Test [3] concerns TRPC4 (transient receptor potential cation channel C4 beta), mouse. The test is described as follows: positive allosteric modulators of mouse TRPC4, confirmation, cell-based, second round, Fluo-4, HEK293 TRPC4beta/mu-opioid, 1 µM (AID 2554;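 active = primary screen hit whose fluorescence ratio, in both repeats, exceeds the weak agonist control mean by 3 SD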). The note with it: DAMGO EC20, Fluo-4 calcium flux, at 1 µM; hits give high values. In general terms: Calcium assays in cells follow changes in intracellular calcium, usually with a dye or a luminescent sensor.

Test [4] relates to TRPC4 beta (transient receptor potential cation channel C4), mouse. Briefly: positive allosteric modulators of mouse TRPC4, confirmation, cell-based, Fluo-4, HEK293 TRPC4beta/mu-opioid (AID 2555). The note with it: DAMGO EC20, Fluo-4 calcium flux, at 10 µM; hits give high values.
Test [5] concerns the target Short transient receptor potential channel 4 (Mus musculus) (UniProt Q9QUQ5). The test is described as follows: inhibitors of mouse TRPC4 channel, confirmation, cell-based, Fluo4, HEK293 TRPC4beta/mu-opioid (AID 2636;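 active = calcium signal cut by more than 3 SD below the full-agonist control yet still positive, in both repeats and the earlier primary screen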). The note with it: DAMGO, Fluo4 calcium flux, at 10 µM; hits give high values.
Test [6] shares this target. The test is described as follows: inhibitors of mouse TRPC4 channel, confirmation, cell-based, second round, Fluo4, HEK293 TRPC4beta/mu-opioid, 1 µM (AID 2637;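 active = calcium signal ratio cut to more than 3 SD under the fully stimulated control mean yet still positive, in both repeats and the primary screen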;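 for inhibition: percent of integrated ratio relative to wells lacking test compound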). The note with it: Fluo4 calcium flux, DAMGO, at 1 µM; hits give high values.
Test [7] shares this target. The test is described as follows: mouse TRPC4 channel activators, dose response, cell-based, HEK293 TRPC4/mu-opioid, Fluo-4 calcium (AID 434937;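 active = primary screen activator hit with a dose response curve and TRPC4 channel activation at any tested dose; inactive = no activation, no dose response, or not a primary hit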).
Test [8] shares this target. Briefly: TRPC4 positive allosteric modulators, dose response, cell-based, HEK293 TRPC4/mu-opioid, Fluo-4 calcium, EC20 DAMGO (AID 434941;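 active = earlier screen potentiator hit that boosts the TRPC4 ion channel at some dose, with a dose response; inactive = no potentiation, no dose response, or not a prior hit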;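 note: calcium entry triggered by an EC20 dose of DAMGO at the co-expressed mu-opioid receptor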).
Test [9] deals with Short transient receptor potential channel 6 (Mus musculus) (UniProt Q61143). Briefly: inhibition of mouse TRPC6 channel, confirmation, selectivity assay for TRPC4 inhibitor project, cell-based, HEK293, membrane potential dye, duplicate (AID 434948;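 active = active in primary screen and both duplicates, each dropping signal beyond three positive-control SD with fluorescence still positive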). The note with it: HEK293 TRPC6, membrane potential dye fluorescence, at 10 µM, stimulated with maximal-effect acetylcholine; hits give high values.
Short transient receptor potential channel 6 (Mus musculus), sequence (Q61143 whole entry, looked up): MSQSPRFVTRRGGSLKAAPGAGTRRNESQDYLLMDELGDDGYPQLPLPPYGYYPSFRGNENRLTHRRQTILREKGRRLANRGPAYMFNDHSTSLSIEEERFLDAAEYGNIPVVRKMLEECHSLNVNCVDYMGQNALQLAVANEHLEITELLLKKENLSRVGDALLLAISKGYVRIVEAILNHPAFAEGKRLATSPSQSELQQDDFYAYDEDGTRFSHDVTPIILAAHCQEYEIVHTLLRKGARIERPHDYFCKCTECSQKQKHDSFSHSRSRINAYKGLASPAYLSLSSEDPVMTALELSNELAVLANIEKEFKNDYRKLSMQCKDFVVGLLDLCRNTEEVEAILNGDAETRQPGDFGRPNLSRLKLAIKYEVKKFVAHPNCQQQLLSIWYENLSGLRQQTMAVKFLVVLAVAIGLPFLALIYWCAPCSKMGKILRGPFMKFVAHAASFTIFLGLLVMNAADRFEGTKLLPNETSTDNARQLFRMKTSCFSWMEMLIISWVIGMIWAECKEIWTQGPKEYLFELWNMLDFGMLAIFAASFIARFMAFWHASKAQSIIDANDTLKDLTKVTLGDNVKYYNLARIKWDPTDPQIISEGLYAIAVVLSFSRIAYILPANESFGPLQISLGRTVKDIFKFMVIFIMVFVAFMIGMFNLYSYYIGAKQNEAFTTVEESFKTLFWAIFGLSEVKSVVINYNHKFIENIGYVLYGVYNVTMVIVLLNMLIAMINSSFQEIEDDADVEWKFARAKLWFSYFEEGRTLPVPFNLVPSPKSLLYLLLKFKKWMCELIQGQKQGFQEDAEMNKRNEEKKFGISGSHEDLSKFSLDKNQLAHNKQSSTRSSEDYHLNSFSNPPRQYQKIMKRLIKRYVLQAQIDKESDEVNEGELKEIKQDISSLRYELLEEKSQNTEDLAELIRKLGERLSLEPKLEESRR

The target is the same in test [10]. The test is described as follows: activation of mouse TRPC6 channel, confirmation, selectivity assay for TRPC4 activator project, cell-based, HEK293, membrane potential dye, duplicate (AID 434950;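 active = membrane potential signal rise above negative control mean plus 3 SD in both duplicates, also active in the earlier TRPC4 screen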). The note with it: HEK293 TRPC6, membrane potential fluorescence, at 10 µM; hits give high values.
The target is the same in test [11]. Briefly: TRPC6 potentiation by TRPC4 potentiator hits, confirmation, selectivity assay for TRPC4 potentiator project, HEK293 cells, membrane potential dye, duplicate (AID 434952;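 active = compound raising the membrane signal above positive-control mean plus 3 SD in both repeats, and a primary screen hit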). The note with it: HEK293 TRPC6, membrane potential dye fluorescence, at 10 µM, maximal acetylcholine added after compound; hits give high values.
Test [12] concerns the target Short transient receptor potential channel 4 (Mus musculus) (UniProt Q9QUQ5). Briefly: calcium flux activators in TRPC4/5HT1a cells, counter-screen for TRPC4 activator project, cell-based, second counter screen, HEK293 TRPC4/5HT1a, Fluo-4 (AID 434977;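 active = calcium signal rise above buffer-control mean plus 5 SD in both duplicates, and also a hit in the primary screen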). The note with it: Fluo-4 calcium flux, at 10 µM; hits give high values.
Test [13] can be described thus: calcium flux inhibitors in TRPC4/5HT1a cells, confirmation, counter-screen for TRPC4 inhibitor project, cell-based, second counter screen, HEK293 TRPC4/5HT1a, Fluo-4 (AID 434978;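 active = primary screen active whose calcium signal fell more than 3 SD beyond the full-serotonin control mean in both duplicate plates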;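 for outcome: serotonin given first at submaximal then at maximal dose after compound preincubation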). The note with it: Fluo-4 calcium flux, at 10 µM, serotonin added to trigger calcium flux; hits give high values.
Test [14] concerns TRPC4 (mouse), co-expressed with 5HT1a in HEK293. The test is described as follows: calcium flux potentiators in TRPC4/5HT1a cells, confirmation, counter-screen for TRPC4 potentiator project, cell-based, second counter screen, HEK293 TRPC4/5HT1a, Fluo-4 (AID 434979;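 active = signal rise over 3 SD above mean of control wells given weak agonist, in both repeats and first screen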). The note with it: Fluo-4 calcium flux, at 10 µM, serotonin added at its EC20 dose; hits give high values.
The nature of test [15]: calcium flux activation in mu-opioid HEK293 cells, confirmation, counter-screen for TRPC4 activator project, cell-based, HEK293 mu-opioid receptor line (AID 449723;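 active = hit in primary screen, with calcium signal over 5 SD above buffer well mean in both duplicates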;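 note: counter screen cells carry the mu-opioid receptor alone and lack TRPC4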). The note with it: Fluo-4 calcium fluorescence, at 10 µM; hits give high values.
The nature of test [16]: calcium flux enhancement in mu-opioid HEK293 cells, confirmation, counter-screen for TRPC4 allosteric potentiator project, cell-based, HEK293 mu-opioid receptor line (AID 449724;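 active = calcium signal rise more than 3 SD above the low-dose agonist control mean, in both duplicate plates and the primary screen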;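 note: HEK293 cells carrying mu-opioid receptor only with no TRPC4 channel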). The note with it: Fluo-4 calcium flux, at 10 µM, compound added before EC20 DAMGO stimulus; hits give high values.

Short transient receptor potential channel 4 (Mus musculus), sequence (Q9QUQ5 whole entry, looked up): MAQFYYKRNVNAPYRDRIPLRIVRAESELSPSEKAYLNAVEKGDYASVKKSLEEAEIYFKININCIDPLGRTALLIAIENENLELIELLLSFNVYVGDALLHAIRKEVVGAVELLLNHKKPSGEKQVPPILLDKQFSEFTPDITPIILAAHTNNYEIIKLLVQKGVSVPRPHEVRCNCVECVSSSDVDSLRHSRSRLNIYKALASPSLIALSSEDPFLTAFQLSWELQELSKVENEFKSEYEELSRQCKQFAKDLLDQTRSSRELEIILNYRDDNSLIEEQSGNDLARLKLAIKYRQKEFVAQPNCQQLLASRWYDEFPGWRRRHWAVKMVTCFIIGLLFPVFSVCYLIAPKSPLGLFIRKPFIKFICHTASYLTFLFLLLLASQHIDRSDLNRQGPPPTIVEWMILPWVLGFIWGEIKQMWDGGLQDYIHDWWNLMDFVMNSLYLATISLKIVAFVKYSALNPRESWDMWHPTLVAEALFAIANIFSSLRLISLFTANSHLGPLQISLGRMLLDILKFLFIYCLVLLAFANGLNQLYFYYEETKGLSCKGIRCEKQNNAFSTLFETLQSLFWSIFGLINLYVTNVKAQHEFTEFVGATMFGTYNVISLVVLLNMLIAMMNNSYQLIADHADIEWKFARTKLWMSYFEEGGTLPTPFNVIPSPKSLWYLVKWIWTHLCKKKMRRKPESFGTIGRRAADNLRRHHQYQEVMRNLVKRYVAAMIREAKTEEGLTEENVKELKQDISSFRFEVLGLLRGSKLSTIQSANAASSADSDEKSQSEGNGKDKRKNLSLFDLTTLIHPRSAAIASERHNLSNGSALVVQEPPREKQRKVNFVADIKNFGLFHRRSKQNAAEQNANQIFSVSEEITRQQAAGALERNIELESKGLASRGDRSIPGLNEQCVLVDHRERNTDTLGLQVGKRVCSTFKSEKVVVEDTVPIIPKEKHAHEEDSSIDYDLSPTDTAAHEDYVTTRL

For the compound `c1ccn2cc(C34CC5CC(CC(C5)C3)C4)nc2c1`, the outcome in test [1], in test [2], in test [3], in test [4], in test [6] and in test [7] was inactive. Also, the outcome in test [8], in test [9], in test [10], in test [11], in test [12] and in test [14] was inactive. For the same compound, the outcome in [15] and in test [16] was inactive. Besides, the inhibition in test [5] is 69% (active); in test [13] it was 41.3% (active).
With `NS(=O)(=O)c1ccc(CCNCc2ccccc2OCc2ccc(F)cc2)cc1`, the result in test [1], in test [2], in test [3], in test [4], in [7] and in test [8] was inactive. The compound was called inactive in test [9], in [10], in [11], in [12], in test [14] and in test [15]. Moreover, in test [16], the result was inactive. Further, the inhibition in test [5] was 91% (active); in test [6], 55% (active); in test [13], 24.6% (active).
Take `CC(=O)Nc1cccc(C(=O)NCC2(N3CCCCC3)CCCCC2)c1`: the result in test [1], in [2], in [3], in [4], in test [6] and in test [7] was inactive. For the same compound, the result in test [8], in test [9], in [10], in test [11], in test [12] and in test [13] was inactive. The result in test [14], in [15] and in test [16] was inactive. The inhibition in test [5] was 89% (active).
For `CCN(CC)Cc1cc(CCNC(=O)c2ccc(Cl)cc2)ccc1O`, the outcome in [1], in test [2], in test [3], in test [4], in [7] and in test [8] was inactive. Further, the outcome in test [9], in test [10], in [11], in [12], in test [14] and in test [15] was inactive. Moreover, the outcome in [16] was inactive. The inhibition in [5] is 97% (active); in [6] it was 75% (active); in [13] it was 31.2% (active).
Regarding `OCC1(CCCc2ccccc2)CCN(Cc2cc(F)ccc2F)CC1`, the result in test [1], in test [2], in [3], in [4], in test [6] and in test [7] was inactive. Moreover, the outcome in test [8], in test [9], in test [10], in test [11], in test [12] and in test [13] was inactive. In addition, the outcome in [14], in [15] and in [16] was inactive. Further, in test [5], the inhibition was 92% (active).
`O=C(c1ccco1)N1CCN(C/C=C/c2ccccc2)CC1`: the outcome in test [1], in [2], in test [3], in [4], in test [7] and in [8] was inactive. The result in test [9], in test [10], in [11], in [12], in [13] and in test [14] was inactive. Also, the outcome in test [15] and in [16] was inactive. Further, the inhibition in test [5] was 87% (active); in test [6], 64% (active).
On to `C=CCOc1ccc(Br)cc1CNC(C)(C)CO`, for which the result in [1], in test [2], in [3], in [4], in test [7] and in [8] was inactive. In addition, the call in test [9], in test [10], in [11], in test [12], in test [14] and in [15] was inactive. In addition, the outcome in [16] was inactive. Besides, the inhibition is 94% (active) in [5], 39% (active) in test [6] and 24.1% (active) in test [13].
Regarding `COc1cc(C(F)(F)F)nc2c(Br)c(C(C)(C)C)nn12`, the result in test [1], in test [2], in [3], in [4], in [7] and in test [8] was inactive. In addition, the result in test [9], in test [10], in test [11], in [12], in [14] and in test [15] was inactive. Besides, in test [16], the result was inactive. Also, the inhibition in [5] was 92% (active); in test [6], 65% (active); in test [13], 35.3% (active).
For `CN(CC1CCCN(CCc2cccc(C(F)(F)F)c2)C1)C(=O)c1cc2ccccc2o1` (centres undefined), the outcome in [1], in test [2], in test [3], in [4], in [6] and in [7] was inactive. Also, the outcome in [8], in test [9], in [10], in test [11], in [12] and in test [14] was inactive. Moreover, the result in test [15] and in [16] was inactive. For the same compound, the inhibition in test [5] is 85% (active); in test [13], 1.18% (active).
Regarding `Cc1cccc(C(=O)Nc2sc(-c3ccccc3)cc2C(=O)O)c1`, the result in [1], in test [2], in [3], in test [4], in [6] and in test [7] was inactive. Further, the outcome in test [8], in test [9], in [10], in test [11], in test [12] and in test [14] was inactive. Besides, the result in test [15] and in [16] was inactive. The inhibition in test [5] was 98% (active); in test [13] it was 19.4% (active).
In the case of `NC(=O)c1nsc(C(=O)N(Cc2ccccc2F)C(C(=O)NCC2CCCO2)c2ccc(F)cc2)c1N` (centres undefined), the result in test [1], in test [2], in [3], in test [4], in test [7] and in test [8] was inactive. In addition, the outcome in test [9], in test [10], in test [11], in [12], in test [14] and in test [15] was inactive. In test [16], the result was inactive. In addition, the inhibition in test [5] was 93% (active); in test [6] it was 50% (active); in [13], 26.4% (active).
`COc1ccccc1N1CCN(CCCNC(=O)Nc2ccccc2)CC1`: the result in test [1], in [2], in test [3], in [4], in test [7] and in test [8] was inactive. Moreover, the outcome in [9], in [10], in test [11], in test [12], in test [14] and in test [15] was inactive. Besides, the outcome in test [16] was inactive. Further, the inhibition in test [5] is 95% (active); in test [6] it was 61% (active); in test [13] it was 22.6% (active).
Turning to `Cc1nc(N2CCN(c3ccccn3)CC2)c2c(C)c(C(=O)N3CCN(c4ccc(F)cc4)CC3)sc2n1`, the result in test [1], in test [2], in test [3], in test [4], in [7] and in test [8] was inactive. Besides, the outcome in test [9], in [10], in [11], in [12], in [13] and in test [14] was inactive. The outcome in [15] and in [16] was inactive. Moreover, the inhibition in [5] is 99% (active); in [6], 48% (active).
For `Cc1cc2[nH]c3ccccc3c2c(C)n1`, the result in test [1], in test [2], in test [3], in test [4], in test [6] and in test [7] was inactive. For the same compound, the result in [8], in test [10], in test [11], in test [12], in [14] and in [15] was inactive. In test [16], the outcome was inactive. Also, the inhibition is 87% (active) in [5], 41.5% (active) in [9] and 20.3% (active) in test [13].
